Source: PubChem BioAssay (NCI)
Compounds without any hit were thinned out: in the full panel of roughly 83,000, 20% have a hit.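 Cell lines were cultured in 96-well plates, exposed to a single compound concentration, and assessed for percent growth 48 hours later.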 Active and inactive are the calls of the source. The calls were made as follows: active = growth percent below 10; inactive = the rest.

These compounds were tested on HL-60(TB) leukemia (assay: NCI-60 one-dose screen, 48 h (100 = growth as untreated, 0 = no growth, -100 = all killed)). Conditions: 10 µM unless noted.

SMILES	growth
CCOc1cc(/C=N\NC(=O)C[N+](C)(C)C)ccc1O	87.7% (inactive)
Cc1nc2scc(-c3ccc(Cl)cc3)n2c(=O)c1CCN1CCOCC1	99.6% (inactive)
CN(C)c1ccc(/C=C/c2ccnc3ccccc23)cc1	12.6% (inactive)
NC1=CC(=O)C(=O)c2ccccc21	39.2% (inactive)
CN1CCN(Cc2ccc(NC(=O)c3cncc(C#Cc4cncn5ccnc45)c3)cc2C(F)(F)F)CC1	20.2% (inactive)
CCCCCc1c(C)[nH]c(/C=C2\N=C(c3ccc[nH]3)C=C2OCc2ccccc2)c1C	-47.5% [100 µM] (active)
O=C1/C(=C/c2ccccc2O)C(=S)SN1Cc1ccco1	92% (inactive)
Nc1nc(Br)nc2c1ncn2C1CC(O)C(CO)O1 (stereo not given)	46% (inactive)
O=C(Nc1ccccc1)Nc1ccccc1CNc1nc(Nc2ccc(OCCN3CCCC3)cc2)ncc1Cl	-31.2% (active)
COc1ccc(-c2c(C)nn3c(NCCN4CCOCC4)cc(C)nc23)cc1OC	107% (inactive)
O=C(Nc1ccccc1O)c1ccccc1Nc1ccnc(C(F)(F)F)c1	68.3% (inactive)
O=C(Nc1ccccc1)c1cc(-n2cnc([N+](=O)[O-])c2)cc(-n2cnc([N+](=O)[O-])c2)n1	96.4% (inactive)
COc1cc2c(=O)n(C3CCCCCC3)c3c4cc[nH]c4ncc3c2cc1OC	74.1% (inactive)
CCCCNc1nc(NN2C(=O)c3cccc4cccc(c34)C2=O)nc(-n2cnc3ccccc32)n1	94.2% (inactive)
Cc1ccc(Cc2cnc(NC(=O)CN3C(=O)/C(=C\c4ccccc4)SC3=S)s2)cc1	99.6% (inactive)
N#Cc1cccc(-c2nc3ccccn3c2NCCN2CCOCC2)c1	101% (inactive)
COc1ccc(/C=C2\COc3ccc(O)cc3C2=O)c(OC)c1	11.2% (inactive)
Cc1cc(NC(=O)c2ccc(C)c(Nc3nccc(-c4cccnc4)n3)c2)cc(-n2cnc(C)c2)c1	22.8% (inactive)
COc1ccc(N/N=C/c2ccc3c(c2)Sc2ccccc2N3C)cc1	57.3% (inactive)
N#Cc1c(-c2ccccc2)cc(-c2ccccc2)n(CC(=O)NO)c1=O	-56.3% (active)

SMILES	growth
Cc1ccc(NC(=O)/C=C/c2ccccc2)c(C(N)=O)c1	-25.5% (active)
COc1ccc(-c2nc(SC(C)C)nc(NNC(N)=O)c2C#N)cc1	80.3% (inactive)
COc1ccccc1-n1c(-c2sc(NC(C)=O)nc2C)n[nH]c1=S	101% (inactive)
CCN(C(=O)Nc1cccc2ccccc12)c1ccccc1	102% (inactive)
CN(C)CCOC(=O)Nc1nc2ccc(Sc3ccccc3)cc2[nH]1	-6.29% (active)
CCOc1ccccc1/C=N\Nc1ccc(S(=O)(=O)c2ccc(N/N=C/c3ccccc3OCC)cc2)cc1	102% (inactive)
O=[N+]([O-])c1ccc(O)cc1Br	99.9% (inactive)
O=c1c(Cc2ccc(F)cc2)cc(-c2ccccc2)nn1C/C(=N/O)c1ccccc1	24.8% (inactive)
O=C1NC(=S)NC(=O)C1=Cc1cn(Cc2ccccn2)c2ccccc12	32.5% (inactive)
NC1(N)C=CC2=C(C=C1)C1(N)C3=C(C=CC(N)(N)C=C3)N2C2(N)C3=C(C=CC(N)(N)C=C3)N1C1=C2C=CC(N)(N)C=C1	-2.73% (active)
N#Cc1nc2c(S(=O)(=O)c3ccc(Cl)cc3)c(N)n(Nc3cccc(Cl)c3)c2nc1C#N	40.1% (inactive)
O=c1c2cccc(F)c2sc2c(N3CCNCC3)nc3ccccc3c12	30.9% (inactive)
CC(C)OCCCNCC(=O)Nc1ccc(S(=O)(=O)c2ccc(NC(=O)CNCCCOC(C)C)cc2)cc1	82.1% (inactive)
Nc1[nH]n2cc(-c3ccc(F)cc3)nc2c1N=Nc1ccc(S(N)(=O)=O)cc1	94.7% (inactive)
COc1ccc(-n2c(C(O)c3ccccc3)nn(CN3CCOCC3)c2=S)cc1 (stereo not given)	126% (inactive)
O=c1[nH]c2ccccc2n2cc3cccnc3c12	87.5% (inactive)
COc1cccc2c1O/C(=C\c1c([N+](=O)[O-])ncn1C)C2=O	95.8% (inactive)
CN(C)CCn1c(=O)c2ccccc2n2nc3ccccc3c12	70.3% (inactive)
CC(C)c1ccc(-n2c(=S)[nH]c3sc4c(c3c2=O)CCC(=O)C4)cc1	75.4% (inactive)
O=C(CCCCCCN1CC(=O)N2[C@@H](c3ccc(Cl)c(Cl)c3)c3[nH]c4ccccc4c3C[C@H]2C1=O)NO	-11.8% (active)
